Compound activity (PubChem)
Compounds with a hit are over-represented: about 2.1% of the library has one in this group of screens.
CTSL1 counter: Fasciola hepatica cathepsin L1 inhibitors, primary screen, counter-screen for PFM18AAP inhibitor project, biochemical, QFRET, fluorogenic peptide substrate; recombinant F. hepatica cathepsin L1, Z-Leu-Arg-MCA fluorescence; inhibition, % at 5.96 µM; 0.49% of 300,000 active; AID 1906, 2009;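 active = inhibition above the mean of all tested compounds plus 3 SD, set per screening campaign, cut at about 17% in these data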;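 note: 0% = plate median of test compound wells and 100% = 1 µM Z-Phe-Ala-diazomethylketone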
M18AAP inhibitor: PfM18AAP inhibitors, malaria aminopeptidase, primary screen, biochemical, QFRET, recombinant enzyme | M18 aspartyl aminopeptidase (Plasmodium falciparum 3D7) | H-Glu-NHMec fluorogenic cleavage | inhibition, % at 7.35 µM | 1.2% of 290,000 active;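 active = inhibition above the campaign mean inhibition over all tested compounds plus 3 SD, cut at about 28% in these data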;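 note: 0% = plate median of test compound wells and 100% = 2 mM ZnCl2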
Calb FLC: C. albicans growth inhibition with fluconazole, primary screen, CaCi-2 strain, Alamar Blue fluorescence; growth inhibition, % (concentration not given with the values); 0.57% of 300,000 active; C. albicans CaCi-2 (fluconazole-resistant clinical isolate) + fluconazole, 48 h;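 active = growth inhibition above about 58% in most replicates, limit read from the data, passing the limit was not always enough; inconclusive = exactly half the replicates above a set limit; inactive = most replicates below a set limit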;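 note: all wells also contain fluconazole at 8 µg/ml as a sub-toxic cotreatment; 0% = median of DMSO wells and 100% = median of geldanamycin control wells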
Rin1-Abl PPI inh: inhibitors of Rin1-Abl protein binding, primary screen, biochemical, TR-FRET. inhibition, % at 7.35 µM. 0.4% of 360,000 active; in the data active = inhibition above about 5%, passing the limit was not always enough
Target sequence (P00519 whole entry, looked up): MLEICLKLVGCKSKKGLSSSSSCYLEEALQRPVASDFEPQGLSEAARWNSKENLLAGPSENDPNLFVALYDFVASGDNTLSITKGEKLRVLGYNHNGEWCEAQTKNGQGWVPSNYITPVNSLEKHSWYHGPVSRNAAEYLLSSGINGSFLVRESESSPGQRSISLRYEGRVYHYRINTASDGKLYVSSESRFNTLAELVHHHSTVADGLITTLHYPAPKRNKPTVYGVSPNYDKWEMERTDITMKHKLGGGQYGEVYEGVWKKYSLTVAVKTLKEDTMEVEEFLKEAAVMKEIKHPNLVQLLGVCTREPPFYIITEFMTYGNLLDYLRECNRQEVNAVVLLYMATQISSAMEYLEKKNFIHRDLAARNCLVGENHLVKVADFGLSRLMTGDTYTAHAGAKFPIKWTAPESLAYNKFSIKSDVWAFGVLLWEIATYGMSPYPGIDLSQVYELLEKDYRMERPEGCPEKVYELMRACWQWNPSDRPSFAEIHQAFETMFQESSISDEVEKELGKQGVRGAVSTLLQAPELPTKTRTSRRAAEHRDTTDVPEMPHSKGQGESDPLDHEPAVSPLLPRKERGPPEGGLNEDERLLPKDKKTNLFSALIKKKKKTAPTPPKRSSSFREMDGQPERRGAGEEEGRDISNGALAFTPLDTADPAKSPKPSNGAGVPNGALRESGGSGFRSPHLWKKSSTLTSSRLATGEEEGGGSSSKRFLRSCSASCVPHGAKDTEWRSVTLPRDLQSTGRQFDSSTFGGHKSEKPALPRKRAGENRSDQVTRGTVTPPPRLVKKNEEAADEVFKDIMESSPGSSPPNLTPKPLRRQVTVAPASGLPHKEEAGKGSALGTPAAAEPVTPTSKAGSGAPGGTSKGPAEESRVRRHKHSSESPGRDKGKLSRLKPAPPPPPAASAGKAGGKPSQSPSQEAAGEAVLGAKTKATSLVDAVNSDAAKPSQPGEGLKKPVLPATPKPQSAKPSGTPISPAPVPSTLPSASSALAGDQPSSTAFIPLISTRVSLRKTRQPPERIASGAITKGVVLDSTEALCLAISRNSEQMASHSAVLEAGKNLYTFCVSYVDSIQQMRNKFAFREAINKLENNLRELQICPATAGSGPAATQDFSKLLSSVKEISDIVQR
Target sequence (Q13671 whole entry, looked up): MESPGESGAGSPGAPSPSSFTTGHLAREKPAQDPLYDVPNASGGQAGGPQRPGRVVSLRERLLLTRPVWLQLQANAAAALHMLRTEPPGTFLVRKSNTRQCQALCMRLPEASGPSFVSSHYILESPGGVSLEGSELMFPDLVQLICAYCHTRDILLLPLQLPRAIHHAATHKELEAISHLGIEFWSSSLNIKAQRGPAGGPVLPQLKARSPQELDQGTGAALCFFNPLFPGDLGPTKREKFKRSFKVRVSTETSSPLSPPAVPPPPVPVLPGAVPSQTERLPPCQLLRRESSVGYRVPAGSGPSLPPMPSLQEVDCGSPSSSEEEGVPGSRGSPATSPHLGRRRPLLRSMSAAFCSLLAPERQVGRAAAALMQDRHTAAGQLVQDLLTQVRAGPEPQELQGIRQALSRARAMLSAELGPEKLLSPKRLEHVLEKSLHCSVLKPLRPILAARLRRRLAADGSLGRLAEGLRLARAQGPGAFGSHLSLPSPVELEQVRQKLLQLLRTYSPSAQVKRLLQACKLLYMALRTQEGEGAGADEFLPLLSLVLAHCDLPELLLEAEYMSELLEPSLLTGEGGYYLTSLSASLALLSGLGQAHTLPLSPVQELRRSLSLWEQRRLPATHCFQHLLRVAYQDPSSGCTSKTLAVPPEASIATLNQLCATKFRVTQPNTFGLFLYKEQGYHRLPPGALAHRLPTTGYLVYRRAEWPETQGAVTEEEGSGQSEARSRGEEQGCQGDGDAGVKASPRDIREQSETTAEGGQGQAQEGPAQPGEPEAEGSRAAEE
Rin1-Abl confirm: Rin1-Abl binding inhibitor retest, confirmation, biochemical, TR-FRET; shares compounds with Rin1-Abl PPI inh; purified proteins; inhibition, % at 7.35 µM; 49% of 1,300 active
GFP quench-1: GFP fluorescence inhibitors and quenchers, artefact control for Rin1-Abl interaction inhibitor project, biochemical. shares compounds with Rin1-Abl PPI inh. inhibitors/quenchers counterscreen. inhibition, % at 6.75 µM. 8.5% of 1,300 active. AID 602125, 2011;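 note: ABL1-eGFP fusion protein alone without its partner RIN1-SBP; 0% = protein with vehicle and 100% = wells lacking protein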
GFP quench DR: GFP fluorescence inhibitors and quenchers, dose response, artefact control for Rin1-Abl interaction inhibitor project, biochemical | shares compounds with Rin1-Abl PPI inh | GFP fluorescence interference/quenching counterscreen | IC50, µM | 230 tested, under 10 active; call rule not given here;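 note: ABL1-eGFP fusion protein alone without its RIN1 binding partner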
GFP quench-2: GFP fluorescence inhibitors and quenchers, late-stage follow-up, artefact control for Rin1-Abl interaction inhibitor project, biochemical, dose response; IC50, µM; shares compounds with Rin1-Abl PPI inh; GFP fluorescence quenching counterscreen; 25 tested, under 10 active; call rule not given here
Active calls of the source: *. Cut-off read from the data, not from the text of the source, unless noted: active = inhibition above about 6.5%; inactive = the rest.

Results for CSCCC(c1nnnn1Cc1ccccc1)N1CCC(n2c(=O)[nH]c3ccccc32)CC1 (stereo not given) ?
Rin1-Abl PPI inh: 4.9

Results for CN1C(=O)N(C)C(=O)C2(Cc3cc(NC(=O)c4ccccc4)ccc3N3CCCC32)C1=O (stereo not given) ?
CTSL1 counter: 0.5; M18AAP inhibitor: -5.1; Calb FLC: 8.0; Rin1-Abl PPI inh: 0.0

What do the screens show for `COc1ccc(Cn2c(N)c(C(=O)NCc3ccco3)c3nc4ccccc4nc32)cc1OC`?
CTSL1 counter: 4.2; M18AAP inhibitor: 19.2; Rin1-Abl PPI inh: 15.3*; Rin1-Abl confirm: -3.9; GFP quench-1: -0.2

What do the screens show for `O=C1/C(=C/c2cc3c(cc2Cl)OCO3)N2CCC1CC2`?
CTSL1 counter: 3.1; M18AAP inhibitor: 18.6; Calb FLC: -19.5

How did Cc1cc(C)n(CCOC(=O)C2C(C=C(Cl)Cl)C2(C)C)n1 (stereo not given) do in these assays?
CTSL1 counter: 2.3; M18AAP inhibitor: 6.6; Calb FLC: -0.2; Rin1-Abl PPI inh: -2.7

What do the screens show for `Clc1cccc(CNCCc2c[nH]c3ccccc23)c1`?
CTSL1 counter: -0.2; M18AAP inhibitor: 6.3; Calb FLC: -3.1; Rin1-Abl PPI inh: 3.2

How did Cc1nc2c(=O)n(C)c(=O)nc-2n(C)n1 do in these assays?
CTSL1 counter: 112.3*; M18AAP inhibitor: 1.1; Calb FLC: 19.3; Rin1-Abl PPI inh: 37.1*; Rin1-Abl confirm: 45.4*; GFP quench-1: -0.2; GFP quench DR: >67.5

How did CN1C(=O)C(c2ccc([N+](=O)[O-])cc2[N+](=O)[O-])C(=O)N(C)C1=O do in these assays?
CTSL1 counter: 0.1; M18AAP inhibitor: 1.3; Calb FLC: -0.1; Rin1-Abl PPI inh: 1.0

Results for NC(=O)C1(N2CCCCC2)CCN(Cc2ccccc2)CC1 ?
CTSL1 counter: 3.4; M18AAP inhibitor: -11.2; Calb FLC: 0.5; Rin1-Abl PPI inh: 7.9*; Rin1-Abl confirm: -0.3; GFP quench-1: 0.4

Results for O=c1[nH]c2ccccc2n1C1CCN(C(c2nnnn2C2CCCC2)C2CC2)CC1 (stereo not given) ?
Rin1-Abl PPI inh: 31.3*; Rin1-Abl confirm: 23.4*; GFP quench-1: -0.4; GFP quench DR: >67.5

What do the screens show for `CSCCC(c1nnnn1C1CCCCC1)N1CCC(n2c(=O)[nH]c3ccccc32)CC1` (stereo not given)?
Rin1-Abl PPI inh: 52.7*; Rin1-Abl confirm: 44.2*; GFP quench-1: -1.9; GFP quench DR: >67.5

Results for O=c1[nH]c(=O)n(-c2ccc(Br)cc2)c(O)c1C=NC(CO)(CO)CO ?
CTSL1 counter: 3.5; M18AAP inhibitor: -5.7; Calb FLC: 1.9; Rin1-Abl PPI inh: 6.0*; Rin1-Abl confirm: -1.4; GFP quench-1: -0.5

What do the screens show for `C[C@]12CC[C@H](O)CC1=CC(=O)C1C2CC[C@]2(C)C(=O)CCC12` (stereo not given in full)?
Rin1-Abl PPI inh: 12.9*; Rin1-Abl confirm: 6.2; GFP quench-1: -1.1

What do the screens show for `COc1ccc2c(c1O)-c1c(OC)c(OC)cc3c1[C@H](C2)N(C)CC3`?
CTSL1 counter: 4.6; Rin1-Abl PPI inh: 1.1

How did COCCCNC(=O)c1c(N)n(Cc2ccco2)c2nc3ccccc3nc12 do in these assays?
CTSL1 counter: 10.1; M18AAP inhibitor: 5.4; Calb FLC: 21.2; Rin1-Abl PPI inh: -1.5

Results for Nc1c(C(=O)NCC2CCCO2)c2nc3ccccc3nc2n1Cc1ccco1 (stereo not given) ?
CTSL1 counter: 2.6; M18AAP inhibitor: 6.3; Calb FLC: 8.2; Rin1-Abl PPI inh: -1.9

How did Nc1c(C(=O)NC2CCCC2)c2nc3ccccc3nc2n1CC1CCCO1 (stereo not given) do in these assays?
CTSL1 counter: 3.5; M18AAP inhibitor: 4.1; Calb FLC: 5.1; Rin1-Abl PPI inh: 19.2*; Rin1-Abl confirm: 1.3; GFP quench-1: 0.6

Results for O=C(/C=C/c1c[nH]c2ccccc12)c1c(O)n(CCc2ccccc2)c(=O)[nH]c1=O ?
CTSL1 counter: 5.5; M18AAP inhibitor: 0.0; Calb FLC: 0.4; Rin1-Abl PPI inh: -1.2

How did CCCN1CCc2cccc3c2[C@H]1Cc1ccc(O)c(O)c1-3 do in these assays?
CTSL1 counter: 8.7; Rin1-Abl PPI inh: 11.8*; Rin1-Abl confirm: 5.9; GFP quench-1: 8.6*

What do the screens show for `Oc1ccc(C[C@H]2NCCc3cc(O)c(O)cc32)cc1O`?
M18AAP inhibitor: 81.9*; Calb FLC: inconclusive; Rin1-Abl PPI inh: 62.4*; Rin1-Abl confirm: 70.4*; GFP quench-1: 3.8; GFP quench DR: >67.5

How did CCOC(=O)c1c(NS(=O)(=O)c2ccccc2)n(CCCOC)c2nc3ccccc3nc12 do in these assays?
CTSL1 counter: 8.2; M18AAP inhibitor: 17.9; Calb FLC: 39.2; Rin1-Abl PPI inh: 33.4*; Rin1-Abl confirm: 0.6; GFP quench-1: 0.4

How did Brc1ccc(Oc2cc(Br)c(Br)cc2Br)c(Br)c1 do in these assays?
Rin1-Abl PPI inh: 8.2*; Rin1-Abl confirm: 13.2*; GFP quench-1: -1.6

What do the screens show for `CCOC(=O)N1CCC(NC(=O)CCc2nc(C3=CCN(C)CC3)no2)CC1`?
CTSL1 counter: -1.4; M18AAP inhibitor: 2.2; Calb FLC: -5.2; Rin1-Abl PPI inh: 69.6*; Rin1-Abl confirm: 50.0*; GFP quench-1: -0.3; GFP quench DR: >67.5; GFP quench-2: >67.5

Results for O=c1[nH]c2ccccc2n1C1CCN(C(CCc2ccccc2)c2nnnn2Cc2ccccc2)CC1 (stereo not given) ?
Rin1-Abl PPI inh: 1.2

What do the screens show for `O=c1[nH]c2ccccc2n1C1CCN(C(CCc2ccccc2)c2nnnn2C2CCCCC2)CC1` (stereo not given)?
Rin1-Abl PPI inh: 26.9*; Rin1-Abl confirm: 14.5*; GFP quench-1: -0.2

Results for CCN(CCCl)c1cc(CN(C)C)cc(NC(=O)c2ccc(C(=O)Nc3cc(CN(C)C)cc(N(CC)CCCl)c3)cc2)c1 ?
Rin1-Abl PPI inh: 0.0

How did O=c1[nH]c2ccccc2n1C1CCN(C(c2nnnn2C2CCCCC2)C2CC2)CC1 (stereo not given) do in these assays?
Rin1-Abl PPI inh: 74.3*; Rin1-Abl confirm: 74.4*; GFP quench-1: -1.2; GFP quench DR: >67.6

How did COCCCn1c(N)c(C(=O)OCCOC)c2nc3ccccc3nc21 do in these assays?
CTSL1 counter: 1.3; M18AAP inhibitor: 9.5; Calb FLC: -1.5; Rin1-Abl PPI inh: 0.1
